Compound activity from PubChem.
DUX4 txn inh: inhibitors of DUX4-driven ZSCAN4 reporter expression, primary screen, 293T cells, Gaussia and Italica luciferase; 293T-iDUX4 ZSCAN4-Gaussia luciferase reporter, 24 h; hits give low values; 37,000 tested, 0.8% active; AID 1224904, 2016; activity change, negative = inhibition, % (test concentration not listed);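 active = mean inhibition of at least 10% in the main channel, exceeding the control channel by a set limit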;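 also: 0% = median of neutral control wells and -100% = median of positive control wells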
Numbers without * were called inactive; ! = not active in a repeat. Many of the other results were omitted from the sample, so hits are more common in it than they were.

SMILES	DUX4 txn inh
O=C(NC1CCCC1)N1CC2(C1)[C@H](c1ccccc1)[C@H](CO)N2CC1CC1	-3
C[C@H](CO)N1C[C@H](C)[C@@H](CN(C)Cc2ccc(C(=O)Nc3ccccc3N)cc2)OCc2cnnn2CCCC1=O	-20*
COc1ccc2c3c([nH]c2c1)[C@H](CO)N(CC1CC1)CC31CN(C(=O)NC2CCCC2)C1	6
O=C(Nc1cccc(F)c1)N1CCCCN2[C@H](CO)[C@H](c3ccc(-c4ccncc4)cc3)[C@@H]2C1	1
COc1ccc(C#Cc2ccc([C@@H]3[C@@H](CO)N4CCCCN(Cc5ccncc5)C[C@@H]34)cc2)cc1	-45*
COCC(=O)N1[C@H](CO)[C@@H]2c3ccccc3N(C(=O)Nc3ccccc3F)C[C@@H]21	2
O=C(c1ccccc1)N1CC[C@@H]2[C@H](CO)Nc3ccc(C#Cc4cccc(F)c4)cc3[C@@H]21	-40*
OC[C@H]1[C@H](c2ccc(C#Cc3ccccc3)cc2)[C@H]2CN(CC3CCOCC3)CCCCN21	-8
OC[C@@H]1[C@H](c2ccc(C#Cc3ccccc3)cc2)[C@@H]2CN(CC3CCOCC3)CCCCN12	8
COCC#Cc1ccc([C@@H]2[C@H]3CN(C(=O)c4cccnc4)CC(=O)N3[C@H]2CO)cc1	16
O=S(=O)(c1ccccc1)N1CCCCN2[C@H](CO)[C@@H](c3ccc(C#CC4CCCC4)cc3)[C@@H]2C1	7
CN(C)CC(=O)N1[C@@H]2c3ccc(-c4ccncc4)c(=O)n3C[C@H]1[C@H](CO)[C@H]2C(=O)NC1CCC1	-6
CCCC#Cc1ccc([C@H]2[C@@H](CO)N3CCCCN(Cc4ccncc4)C[C@@H]23)cc1	6
CN1c2ccc(C#Cc3cccnc3)cc2[C@@H]2[C@@H](CCN2C(=O)c2cccc(F)c2)[C@H]1CO	-37*
C[C@@H]1CN([C@@H](C)CO)C(=O)c2cc(C#CC3(O)CCCC3)cnc2O[C@H]1CN(C)C(=O)Cc1ccncc1	6
O=C([C@H]1[C@H](CO)[C@H]2Cn3c(ccc(C4=CCCCC4)c3=O)[C@H]2N1Cc1nccs1)N1CCOCC1	6
C[C@@H]1CN([C@H](C)CO)C(=O)c2c(c3ccccc3n2C)-c2ccccc2CO[C@H]1CN(C)C	4
Cc1cccc(-c2ccc(C3[C@H]4CNC[C@@H]3N4Cc3cccc(F)c3)cc2)c1 (some centres undefined)	8
CCCN1[C@@H]2Cn3c(ccc(-c4ccccc4OC)c3=O)[C@H]1[C@@H](C(=O)N1CCOCC1)[C@@H]2CO	-1
Fc1ccccc1-c1ccc(C2[C@@H]3CN(Cc4ccccc4)C[C@H]2N3)cc1 (some centres undefined)	-24*!
COCCNC(=O)C[C@H]1CC[C@H]2[C@@H](COC[C@@H](O)CN2S(=O)(=O)c2ccccc2F)O1	6
O=S(=O)(c1cccs1)N1CCCCN2[C@@H](CO)[C@H](c3ccc(Br)cc3)[C@@H]2C1	-14*
Cc1noc(C)c1NC(=O)N(C)C[C@@H]1Oc2ccc(N(C)C)cc2CC(=O)N([C@H](C)CO)C[C@H]1C	-4
O=C(c1ccc(F)cc1)N1CC[C@@H]2[C@H]1c1cc(C#Cc3ccccc3F)ccc1N[C@@H]2CO	-1
O=C(c1ccc2c(c1)OCO2)N1CC[C@@H]2[C@H]1c1cc(-c3ccccc3)ccc1N[C@@H]2CO	6
SMILES	DUX4 txn inh
O=C(Nc1ccc(C(F)(F)F)cc1)N[C@@H]1C=C[C@H](CC(=O)N2CCCCC2)O[C@H]1CO	1
COc1cccc(CN2[C@@H]3CNC[C@H]2[C@H]3c2ccc(-c3ccccc3OC)cc2)c1	8
COc1ccccc1C#Cc1ccc2c(c1)[C@@H]1[C@@H](CCN1C(=O)c1ccc(F)cc1)[C@H](CO)N2	-7
O=S(=O)(c1cccs1)N1CCCCN2[C@H](C1)[C@H](c1ccc(Br)cc1)[C@@H]2CO	-7
CN1CCCCN2[C@@H](CO)[C@H](c3ccc(C#Cc4ccccc4F)cc3)[C@@H]2C1	2
CN(C)CCCNC(=O)C[C@@H]1CC[C@@H]2[C@@H](COc3ccc(NC(=O)c4cccc(F)c4)cc3C(=O)N2C)O1	1
COc1ccccc1C#Cc1ccc([C@H]2[C@H]3CN(S(C)(=O)=O)CCCCN3[C@H]2CO)cc1	23
O=C(Nc1ccc2c(c1)[C@@H]1C[C@@H](CC(=O)N3CCCCC3)O[C@H](CO)[C@@H]1O2)C1CCOCC1	1
COc1cccc(S(=O)(=O)N2CCCCN3[C@H](C2)[C@H](c2ccc(-c4cccnc4)cc2)[C@@H]3CO)c1	-35*
O=C(C[C@H]1CC[C@H]2[C@@H](COC[C@H](O)CN2CC2CCOCC2)O1)NCc1ccc(Cl)cc1	-29*
O=C(Cc1cccnc1)N1CC(=O)N2[C@H](CO)[C@H](c3ccc(/C=C/c4ccccc4)cc3)[C@@H]2C1	0
C/C=C/c1ccc([C@@H]2[C@H](CO)N(Cc3cccc(F)c3)C23CN(C(=O)CC)C3)cc1	-7
C[C@@H]1CN([C@H](C)CO)C(=O)c2ccccc2-c2ccccc2CO[C@@H]1CN(C)Cc1ccc(C(=O)O)cc1	3
O=C(c1ccc(F)cc1)N1CC[C@@H]2[C@H]1c1cc(C#Cc3ccc(F)cc3)ccc1N[C@@H]2CO	3
CCNC(=O)C[C@H]1CC[C@H]2[C@@H](COC[C@@H](O)CN2C(=O)Nc2c(C)noc2C)O1	11
C[C@H](CO)N1C[C@H](C)[C@@H](CN(C)CC2CC2)Oc2cc(-c3cccc(C#N)c3)ccc2S1(=O)=O	0
COc1cccc(CN2[C@@H](CO)[C@@H](c3ccccc3)C23CN(C(=O)C2CC2)C3)c1	-2
CO[C@H]1CN(C)C(=O)c2cc(NC(=O)C3CCCCC3)ccc2OC[C@@H](C)N(Cc2cccnc2)C[C@@H]1C	0
CC(C)C[C@@H]1COCc2cn(nn2)CC[C@H](Cc2ccccc2)C(=O)N1	0
CN1c2ccc(-c3ccccc3F)cc2[C@@H]2[C@@H](CCN2C(=O)CN2CCOCC2)[C@@H]1CO	17
OC[C@H]1[C@H](c2ccc(C#Cc3ccccc3F)cc2)[C@@H]2CN(CC3CCOCC3)CCCCN12	-13*
C[C@H]1CN([C@@H](C)CO)C(=O)c2c(c3ccccc3n2C)-c2ccccc2CO[C@@H]1CN(C)Cc1ccncc1	5
COc1ccc2c3c(n(C)c2c1)[C@@H](CO)N(CC1CC1)CC31CCN(C(=O)c2ccccc2)CC1	-32*
Cc1ccccc1-c1ccc([C@@H]2[C@H](CO)N3CCCCN(C(=O)c4cccnc4)C[C@@H]23)cc1	-1
COc1cccc(CN2[C@@H](CO)[C@@H](c3ccccc3)C23CN(Cc2ccccc2OC)C3)c1	-38*
Cc1cccc(-c2ccc([C@@H]3[C@H](CO)N4CCCCN(S(=O)(=O)c5ccccc5F)C[C@@H]34)cc2)c1	-5
CCCC#Cc1ccc([C@H]2[C@H](CO)N3CCCCN(C(=O)NC4CCCC4)C[C@@H]23)cc1	-8
COc1ccc2c3c(n(C)c2c1)[C@@H](CO)N(C(=O)Nc1ccc(F)cc1)CC31CCN(C)CC1	3
CC(C)NC(=O)N1CC[C@H]2[C@@H]1c1cc(C#Cc3cccnc3)ccc1N(C)[C@H]2CO	5
C[C@H](CO)N1C[C@H](C)[C@H](CN(C)Cc2cccc3c2OCCCO3)OCc2ccccc2-c2ccccc2C1=O	-1
